From PubChem BioAssay (Tox21)
Inconclusive results are not listed. A call without a number means that no potency is given here. Activity calls are given as the source filed them. Unless noted, calls follow the shape of the dose curve; as a rule, active = well fitted curve in the direction sought with a large enough effect in the repeat runs; inconclusive = weak or mixed curves; inactive = no such curve, though single readings can be large; an effect the other way counts as inactive or inconclusive.

Legend:
[1] = qHTS assay to identify small molecule agonists of the peroxisome proliferator-activated receptor delta (PPARd) signaling pathway - cell viability counter screen (AID 743211); also: nearly all actives have a fitted effect of over 55% in size; also: potency is read from the fitted curve at half-maximal effect
In short: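 Multiplexed format: after the 2 h room-temperature LiveBLAzer B/G FRET step, CellTiter-Glo was added to the same wells. Luminescence after 30 min gave cell viability; compound exposure was 17 h at 37C.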

[2] = biological target: Peroxisome proliferator-activated receptor delta (Homo sapiens) (UniProt Q03181); test: qHTS assay to identify small molecule agonists of the peroxisome proliferator-activated receptor delta (PPARd) signaling pathway (AID 743212; calls by dose curve)
In short: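 Tox21 library screened in GeneBLAzer PPARd UAS-bla HEK293H cells. After compound treatment at 37 C, a FRET-based beta-lactamase substrate was applied for 2 h and fluorescence recorded.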

[3] = qHTS assay to identify small molecule antagonists of the peroxisome proliferator-activated receptor delta (PPARd) signaling pathway - cell viability counter screen (AID 743213); also: nearly all actives have a fitted effect of over 50% in size; also: potency is read from the fitted curve at half-maximal effect
In short: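 HEK293H PPARd UAS-bla cells, 5 h pre-incubation, compound + L165041 300 nM final, 17 h 37 C; B/G FRET substrate 2 h RT; then CellTiter-Glo 30 min RT, luminescence.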

[4] = biological target: Peroxisome proliferator-activated receptor delta (Homo sapiens) (UniProt Q03181); test: qHTS assay to identify small molecule antagonists of the peroxisome proliferator-activated receptor delta (PPARd) signaling pathway (AID 743215; active = well fitted inhibition curve with a large enough effect in the signal ratio in the repeat runs, not every such curve was filed as active; the % refers to the signal ratio;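 also: cells stimulated with agonist L165041 at 300 nM final during compound exposure; series mostly up to about 62 µM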)
In short: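 Fluorescence from cleaved LiveBLAzer B/G FRET substrate (2 h, room temperature) reports PPARd-driven beta-lactamase in HEK293H UAS-bla cells. Cells had been treated 17 h at 37 C with compound plus 300 nM final L165041.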

[5] = biological target: Bile acid receptor (Homo sapiens) (UniProt Q96RI1); test: qHTS assay to identify small molecule antagonists of the farnesoid-X-receptor (FXR) signaling pathway (AID 743217; active = well fitted inhibition curve with a large enough effect in the signal ratio in the repeat runs, not every such curve was filed as active; the % refers to the signal ratio)
In short: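 FRET fluorescence after 2 h room-temperature LiveBLAzer loading gives the readout. Prior step: FXR-bla HEK 293T cells, seeded and incubated 5 h, received test compounds plus 50 uM final CDCA for 16 h at 37 °C.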

[6] = qHTS assay to identify small molecule agonists of the farnesoid-X-receptor (FXR) signaling pathway - cell viability counter screen (AID 743218); also: nearly all actives have a fitted effect of over 45% in size; also: potency is read from the fitted curve at half-maximal effect
In short: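 Readout: CellTiter-Glo luminescence, 30 min RT, multiplexed after the FXR-bla FRET reading. HEK 293T FXR-UAS-bla cells received compound 5 h post-plating and were incubated 16 h at 37 C.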

[7] = qHTS assay to identify small molecule antagonists of the farnesoid-X-receptor (FXR) signaling pathway - cell viability counter screen (AID 743221; active = well fitted cell-killing curve with a large enough effect in the repeat runs, not every such curve was filed as active; also: nearly all actives have a fitted effect of over 50% in size)
In short: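 CellTiter-Glo, 30 min RT, luminescence; same wells as the LiveBLAzer FRET read. Cells: FXR-UAS-bla HEK 293T. Treatment: compound with chenodeoxycholic acid 50 uM final, 16 h at 37 C.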

[8] = biological target: Vitamin D3 receptor (Homo sapiens) (UniProt P11473); test: qHTS assay to identify small molecule agonists of the vitamin D receptor (VDR) signaling pathway (AID 743222; calls by dose curve)
In short: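 Following 4 h attachment at 37C, VDR-bla cells (2,000 per well) received DMSO-dissolved compounds or controls. After 16 h incubation, LiveBLAzer B/G FRET substrate was added and fluorescence read 2 h later at room temperature.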

[9] = biological target: Vitamin D3 receptor (Homo sapiens) (UniProt P11473); test: qHTS assay to identify small molecule antagonists of the vitamin D receptor (VDR) signaling pathway (AID 743223; active = well fitted inhibition curve with a large enough effect in the signal ratio in the repeat runs, not every such curve was filed as active; the % refers to the signal ratio)
In short: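 After VDR-bla cells are plated and left 4 h at 37C, DMSO-dissolved compounds and 3 nM (final) calcitriol agonist are added. Incubation continues 16 h at 37C; FRET beta-lactamase substrate then develops 2 h at room temperature.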

[10] = qHTS assay to identify small molecule agonists of the vitamin D receptor (VDR) signaling pathway - cell viability counter screen (AID 743224); also: nearly all actives have a fitted effect of over 50% in size; also: potency is read from the fitted curve at half-maximal effect
In short: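 In parallel with the bla FRET readout, cytotoxicity toward VDR-bla cells after 16 h compound exposure was assessed by CellTiter-Glo, with luminescence recorded after a 30 min room-temperature incubation.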

[11] = qHTS assay to identify small molecule antagonists of the vitamin D receptor (VDR) signaling pathway - cell viability counter screen (AID 743225); also: nearly all actives have a fitted effect of over 50% in size
In short: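 Cytotoxicity toward the VDR-bla HEK 293T line was scored by ATP-based CellTiter-Glo luminescence, read in the wells already used for the beta-lactamase readout after 16 h compound treatment under 3 nM 1-alpha,25-dihydroxyvitamin D3 stimulation.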

[12] = qHTS assay to identify small molecule agonists of the NFkB signaling pathway (AID 1159509; active = well fitted curve in the direction sought with a large enough effect in the signal ratio in the repeat runs, not every such curve was filed as active; the % refers to the signal ratio; also: series mostly up to about 61 µM)
In short: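 Pathway activation was measured in ME-180 cells stably expressing beta-lactamase under NF-kB response element control. Substrate cleavage was read as the 460/530 nm emission shift after 5 hr compound incubation.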

[13] = qHTS assay to identify small molecule agonists of the NFkB signaling pathway - cell viability counter screen (AID 1159515; calls by dose curve; also: series mostly up to about 61 µM; nearly all actives have a fitted effect of over 55% in size)
In short: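 Plate 2,000 NFkB-bla ME-180 cells/well; incubate overnight. Add compounds, 5 hr at 37 C. Add FRET substrate, 1.5 hr RT. Add CellTiter-Glo, 30 min RT; read luminescence.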

[14] = qHTS assay to identify small molecule agonists of the endoplasmic reticulum stress response signaling pathway (AID 1159516; active = well fitted activation curve with a large enough effect in the signal ratio in the repeat runs, not every such curve was filed as active; the % refers to the signal ratio)
In short: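 Beta-lactamase expression from the ER stress response element in HeLa reporter cells is quantified with the LiveBLAzer B/G FRET substrate, read at 405 nm excitation after 2 hr at room temperature, following 5 hr compound treatment at 37 C.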

[15] = qHTS assay to identify small molecule agonists of the endoplasmic reticulum stress response signaling pathway - cell viability counter screen (AID 1159517; calls by dose curve)
In short: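 In parallel with the ESRE reporter read, cytotoxicity was scored by CellTiter-Glo luminescence (30 min, room temperature) on HeLa ESRE-bla cells dosed for 5 hr.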

[16] = qHTS assay to identify small molecule antagonists of the retinoid-related orphan receptor gamma (ROR-gamma) signaling pathway - cell viability counter screen (AID 1159520); also: nearly all actives have a fitted effect of over 50% in size
In short: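 Tet-on ROR gamma CHO cells were given compounds for 2 hr, then doxycycline hyclate at 1 uM final, and incubated 16 hr at 37 C. Viability was measured as ATP content by CellTiter-Glo luminescence.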

[17] = qHTS assay to identify small molecule agonists of the AP-1 signaling pathway (AID 1159526; calls by dose curve)
[18] = biological target: Bile acid receptor (Homo sapiens) (UniProt Q96RI1); test: qHTS assay to identify small molecule agonists of the farnesoid-X-receptor (FXR) signaling pathway (AID 743220; active = well fitted activation curve with a large enough effect in the signal ratio in the repeat runs, not every such curve was filed as active; the % refers to the signal ratio)
In short: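 FXR-UAS-bla HEK 293T cells carrying a UAS-driven beta-lactamase reporter were plated for 5 h at 37C/5% CO2, then exposed to DMSO-dissolved Tox21 10K compounds for 16 h at 37C. A LiveBLAzer B/G FRET substrate was loaded for 2 h at room temperature before fluorescence reading.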

[19] = qHTS assay to identify small molecule agonists of the AP-1 signaling pathway - cell viability counter screen (AID 1159525; calls by dose curve; also: nearly all actives have a fitted effect of over 55% in size)
In short: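 Same-well cytotoxicity counter screen of the Tox21 10K library in ME-180 cells. The readout is ATP-dependent luminescence after 5 h compound treatment. Data are normalised to DMSO and tetra n-octyl ammonium bromide controls.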

Chain of Bile acid receptor (Homo sapiens) (Q96RI1 whole entry, looked up): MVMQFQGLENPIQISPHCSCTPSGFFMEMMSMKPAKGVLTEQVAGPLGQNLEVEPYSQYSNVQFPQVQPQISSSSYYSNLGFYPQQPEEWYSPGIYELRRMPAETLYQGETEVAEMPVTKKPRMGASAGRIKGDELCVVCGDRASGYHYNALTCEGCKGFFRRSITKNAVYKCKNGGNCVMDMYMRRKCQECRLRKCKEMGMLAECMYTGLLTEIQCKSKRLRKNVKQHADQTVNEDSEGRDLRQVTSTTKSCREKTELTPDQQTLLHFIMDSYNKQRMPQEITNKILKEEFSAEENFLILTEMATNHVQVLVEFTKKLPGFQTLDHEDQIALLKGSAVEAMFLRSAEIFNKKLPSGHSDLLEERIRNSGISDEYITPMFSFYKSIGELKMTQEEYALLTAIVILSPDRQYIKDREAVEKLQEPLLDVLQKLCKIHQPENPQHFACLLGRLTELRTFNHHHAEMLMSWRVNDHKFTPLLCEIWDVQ
Chain of Peroxisome proliferator-activated receptor delta (Homo sapiens) (Q03181 whole entry, looked up): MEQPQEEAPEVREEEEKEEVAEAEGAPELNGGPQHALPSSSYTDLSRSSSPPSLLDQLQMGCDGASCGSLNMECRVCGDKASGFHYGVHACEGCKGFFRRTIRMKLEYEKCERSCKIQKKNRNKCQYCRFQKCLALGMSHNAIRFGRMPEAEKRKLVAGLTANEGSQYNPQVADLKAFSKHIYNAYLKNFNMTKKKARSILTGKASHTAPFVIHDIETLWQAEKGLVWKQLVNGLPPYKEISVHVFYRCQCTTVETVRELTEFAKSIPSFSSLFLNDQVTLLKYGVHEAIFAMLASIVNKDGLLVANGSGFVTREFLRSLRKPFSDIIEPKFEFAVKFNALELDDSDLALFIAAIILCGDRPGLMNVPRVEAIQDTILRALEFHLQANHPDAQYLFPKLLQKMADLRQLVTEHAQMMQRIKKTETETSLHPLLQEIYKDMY
Chain of Vitamin D3 receptor (Homo sapiens) (P11473 whole entry, looked up): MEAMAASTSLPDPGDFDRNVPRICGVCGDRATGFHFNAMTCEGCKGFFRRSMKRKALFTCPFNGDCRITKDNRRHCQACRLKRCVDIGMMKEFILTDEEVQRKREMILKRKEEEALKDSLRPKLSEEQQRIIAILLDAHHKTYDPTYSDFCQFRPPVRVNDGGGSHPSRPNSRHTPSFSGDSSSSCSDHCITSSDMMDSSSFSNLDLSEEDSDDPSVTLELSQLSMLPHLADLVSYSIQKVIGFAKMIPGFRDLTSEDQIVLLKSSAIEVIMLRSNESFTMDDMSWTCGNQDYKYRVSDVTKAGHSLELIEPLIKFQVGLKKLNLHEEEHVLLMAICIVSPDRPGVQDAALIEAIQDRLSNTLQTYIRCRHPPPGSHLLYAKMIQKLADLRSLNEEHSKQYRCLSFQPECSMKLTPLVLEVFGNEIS

CCC(C)=O
Potency [1]: inactive | Potency [2]: inactive | Potency [3]: inactive | Potency [4]: inactive | Potency [5]: inactive | Potency [6]: inactive | Potency [7]: inactive | outcome [8]: inactive | outcome [9]: inactive | Potency [10]: inactive | Potency [11]: inactive | outcome [12]: inactive | outcome [13]: inactive | outcome [14]: inactive | outcome [15]: inactive | Potency [16]: inactive | outcome [17]: inactive

C/C=C/C=C/CCCCCCCO
Potency [1]: inactive | Potency [5]: inactive | Potency [6]: inactive | Potency [18]: inactive | Potency [7]: inactive | Potency [10]: inactive | Potency [11]: inactive | outcome [12]: inactive | outcome [13]: inactive | outcome [14]: inactive | outcome [15]: inactive | Potency [16]: inactive | outcome [19]: inactive | outcome [17]: inactive

Oc1cc(O)c(Cl)cc1Cl
Potency [1]: inactive | Potency [2]: inactive | Potency [3]: inactive | Potency [4]: inactive | Potency [5]: inactive | Potency [6]: inactive | Potency [18]: inactive | Potency [7]: inactive | outcome [8]: inactive | outcome [9]: inactive | Potency [10]: inactive | outcome [12]: inactive | outcome [13]: inactive | outcome [14]: inactive | outcome [15]: inactive | Potency [16]: inactive | outcome [17]: inactive

C[C@@H]1C[C@H]2[C@@H]3CCC4=CC(=O)C=C[C@]4(C)[C@@]3(F)[C@@H](O)C[C@]2(C)[C@H]1C(=O)CO
Potency [1]: inactive | Potency [2]: inactive | Potency [3]: inactive | Potency [4]: inactive | Potency [6]: inactive | Potency [7]: inactive | outcome [8]: inactive | outcome [9]: inactive | Potency [10]: inactive | Potency [11]: inactive | outcome [12]: inactive | outcome [13]: inactive | outcome [14]: inactive | outcome [15]: inactive | Potency [16]: inactive | outcome [17]: inactive

Cc1occc1C(=O)Nc1ccc(C(=O)N2CCC(F)(F)/C(=C\C(=O)N3CCC(N4CCCCC4)CC3)c3ccccc32)cc1
Potency [1]: inactive | Potency [5]: inactive | Potency [18]: inactive | Potency [7]: inactive | outcome [8]: inactive | outcome [9]: inactive | Potency [10]: inactive | Potency [11]: inactive | outcome [12]: inactive | outcome [13]: inactive | outcome [14]: inactive | outcome [15]: inactive | Potency [16]: inactive | outcome [19]: inactive

O=C(N[C@@H](c1ccccc1)[C@@H]1CCCCN1)c1cccc(C(F)(F)F)c1Cl
Potency [1]: 27.5 µM (active) | Potency [3]: 27.5 µM (active) | Potency [6]: 43.6 µM (active) | Potency [18]: inactive | Potency [7]: inactive | outcome [9]: inactive | Potency [10]: 30.9 µM (active) | outcome [12]: inactive | outcome [13]: inactive | outcome [14]: inactive | outcome [15]: inactive | Potency [16]: inactive | outcome [19]: inactive

Nc1ccc(C(=O)OCCCOC(=O)c2ccc(N)cc2)cc1
Potency [3]: inactive | Potency [5]: inactive | Potency [6]: inactive | Potency [18]: inactive | Potency [7]: inactive | outcome [9]: inactive | Potency [10]: inactive | Potency [11]: inactive | outcome [12]: inactive | outcome [13]: inactive | outcome [14]: inactive | outcome [15]: inactive | Potency [16]: inactive | outcome [19]: inactive | outcome [17]: inactive

O=[N+]([O-])c1cccc(S(=O)(=O)NCCNS(=O)(=O)c2cccc([N+](=O)[O-])c2)c1
Potency [1]: inactive | Potency [5]: inactive | Potency [6]: inactive | Potency [18]: inactive | Potency [7]: inactive | outcome [8]: inactive | outcome [9]: inactive | Potency [10]: inactive | Potency [11]: inactive | outcome [12]: inactive | outcome [13]: inactive | outcome [14]: inactive | outcome [15]: inactive | Potency [16]: inactive | outcome [19]: inactive | outcome [17]: inactive

CCCCC(=O)O[C@]1(C(=O)CO)CC[C@H]2[C@@H]3CCC4=CC(=O)CC[C@]4(C)[C@H]3[C@@H](O)C[C@@]21C
Potency [1]: inactive | Potency [3]: inactive | Potency [4]: inactive | Potency [5]: inactive | Potency [6]: inactive | Potency [18]: inactive | Potency [7]: inactive | Potency [10]: inactive | Potency [11]: inactive | outcome [12]: inactive | outcome [13]: inactive | outcome [14]: inactive | outcome [15]: inactive | Potency [16]: inactive | outcome [19]: inactive

CCCCCCCCCCOS(=O)(=O)O
Potency [1]: inactive | Potency [3]: inactive | Potency [5]: inactive | Potency [18]: inactive | Potency [7]: inactive | outcome [9]: inactive | Potency [10]: inactive | Potency [11]: inactive | outcome [12]: inactive | outcome [13]: inactive | outcome [14]: inactive | outcome [15]: inactive | Potency [16]: inactive | outcome [19]: inactive

COc1cc2c(N3CCN(C(=O)Nc4ccc(OC(C)C)cc4)CC3)ncnc2cc1OCCCN1CCCCC1
Potency [6]: inactive | Potency [7]: inactive | outcome [8]: inactive | Potency [10]: inactive | Potency [11]: inactive | outcome [12]: inactive | outcome [13]: inactive | outcome [14]: inactive | outcome [15]: inactive | Potency [16]: inactive | outcome [19]: inactive | outcome [17]: inactive

C[Si](NC1CCCCC1)(NC1CCCCC1)NC1CCCCC1
Potency [1]: inactive | Potency [2]: inactive | Potency [3]: inactive | Potency [4]: inactive | Potency [5]: inactive | Potency [6]: inactive | Potency [18]: inactive | outcome [8]: inactive | outcome [9]: inactive | Potency [10]: inactive | Potency [11]: inactive | outcome [12]: inactive | outcome [13]: inactive | outcome [14]: inactive | outcome [15]: inactive | Potency [16]: inactive | outcome [17]: inactive

NC(=O)Cn1c(=O)cc(CCN2CCN(c3nccc4sccc34)CC2)c2ccc(F)cc21
Potency [1]: inactive | Potency [3]: inactive | Potency [4]: inactive | Potency [6]: inactive | Potency [18]: inactive | Potency [7]: inactive | outcome [9]: inactive | Potency [10]: inactive | Potency [11]: inactive | outcome [12]: inactive | outcome [13]: inactive | outcome [14]: inactive | outcome [15]: inactive | Potency [16]: inactive | outcome [19]: inactive
